This is part of a sample that, as a whole, favours compounds with a hit. Of some 79,000 tested, about 15% had one in any assay. Activity calls are given as the source filed them. No stated cut-off is given here; in the data, active means growth inhibition above about 70%; inactive means the rest.
How the values were obtained:
[1] = NCI Yeast Anticancer Drug Screen. Data for the rad52 strain (AID 147);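 further: 0% = growth of vehicle-treated control cultures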; conditions: S. cerevisiae rad52 mutant growth inhibition, active compounds read high
Method in brief: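 Read-out: growth inhibition versus vehicle-treated controls. Cells were a DNA repair-deficient yeast strain treated with compounds.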

[2] = NCI Yeast Anticancer Drug Screen. Data for the wt1 strain (AID 149);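 further: 0% = growth of vehicle-treated wt1 cultures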; conditions: S. cerevisiae wt1 strain (SPY 50644) growth inhibition, active compounds read high
Method in brief: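 Compounds are added to wt1 yeast cultures. Growth is then measured. Inhibition is expressed relative to vehicle-treated controls.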

[3] = NCI Yeast Anticancer Drug Screen. Data for the rad50EPP+ strain (AID 151);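 further: 0% = growth of vehicle-treated control cultures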; conditions: S. cerevisiae rad50 mutant strain, active compounds read high
Method in brief: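 Growth inhibition read against vehicle controls in rad50EPP+ yeast, a strain altered in DNA damage repair, after compound exposure.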

[4] = NCI Yeast Anticancer Drug Screen. Data for the mgt1 strain (AID 153); conditions: S. cerevisiae mgt1 mutant growth inhibition, active compounds read high
Method in brief: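 mgt1 yeast grown with test compound; read-out is growth inhibition versus vehicle-treated cultures.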

[5] = NCI Yeast Anticancer Drug Screen. Data for the mec2-1 strain (AID 157); conditions: S. cerevisiae mec2-1 strain, active compounds read high
Method in brief: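 Yeast mec2-1 mutant treated with compound. Readout: growth inhibition vs vehicle controls.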

[6] = NCI Yeast Anticancer Drug Screen. Data for the rad14 strain (AID 159);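 further: 0% = growth of vehicle-treated control cultures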; conditions: S. cerevisiae rad14 strain growth inhibition, active compounds read high
Method in brief: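 A mutant yeast strain defective in DNA damage repair is treated with compound; inhibition of its growth is scored against untreated, vehicle-exposed cultures.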

[7] = NCI Yeast Anticancer Drug Screen. Data for the CLN2oe strain (AID 163);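 further: 0% = growth of vehicle-only control cultures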; conditions: S. cerevisiae CLN2oe strain, active compounds read high
Method in brief: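 Read-out: yeast growth inhibition, expressed relative to vehicle-only controls. The strain bears an engineered cell-cycle alteration.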

[8] = NCI Yeast Anticancer Drug Screen. Data for the cln2 rad14 strain (AID 165);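 further: 0% = growth equal to vehicle treated cultures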; conditions: S. cerevisiae cln2 rad14 strain, active compounds read high
Method in brief: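 cln2 rad14 yeast strain; compound exposure; growth inhibition read vs vehicle controls.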

[9] = NCI Yeast Anticancer Drug Screen. Data for the bub3 strain (AID 167); conditions: S. cerevisiae bub3 mutant strain, active compounds read high
Method in brief: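 Steps: expose the mutant yeast strain to compound; grow alongside vehicle-treated cultures; measure growth; express inhibition against the vehicle cultures.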

[10] = NCI Yeast Anticancer Drug Screen. Data for the wt2 strain (AID 169);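 further: 0% = growth of vehicle-treated yeast cultures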; conditions: S. cerevisiae wt2 strain growth inhibition, active compounds read high
Method in brief: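 Read-out: growth inhibition versus vehicle-treated control cultures after compound exposure of the yeast strain.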

[11] = NCI Yeast Anticancer Drug Screen. Data for the mlh1 strain (AID 171);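 further: 0% = growth of vehicle-treated control cultures of the same strain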; conditions: S. cerevisiae mlh1 strain growth inhibition, active compounds read high
Method in brief: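 Read-out: growth inhibition versus vehicle controls. Strain: engineered yeast with a defined DNA repair or cell cycle defect, compound-treated.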

[12] = NCI Yeast Anticancer Drug Screen. Data for the sgs1 strain (AID 173);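 further: 0% = growth of vehicle-only control cultures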; conditions: S. cerevisiae sgs1 mutant, active compounds read high
Method in brief: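 Read-out: yeast growth inhibition relative to vehicle controls, following compound exposure of a strain with a defined DNA repair/cell cycle alteration.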

[13] = NCI Yeast Anticancer Drug Screen. Data for the mlh1 rad18 strain (AID 175); conditions: S. cerevisiae mlh1 rad18 strain growth inhibition, active compounds read high
Method in brief: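 Yeast w/ defined DNA-repair lesions; compound exposure; growth vs vehicle controls → % inhibition.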

[14] = NCI Yeast Anticancer Drug Screen. Data for the rad18 strain (AID 177); conditions: S. cerevisiae rad18 mutant growth inhibition, active compounds read high
Method in brief: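 Readout: growth inhibition vs vehicle controls. Cells: genetically altered yeast strain, DNA repair defect.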

[15] = NCI Yeast Anticancer Drug Screen. Data for the rad50 strain (AID 155);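 further: 0% = growth of vehicle-only cultures of the same strain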; conditions: S. cerevisiae rad50 strain growth inhibition, active compounds read high
Method in brief: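 Inhibition values express reduced yeast growth in compound-treated cultures relative to vehicle-treated controls.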

[16] = NCI Yeast Anticancer Drug Screen. Data for the sgs1 mgt1 strain (AID 161);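 further: 0% = growth of cultures given vehicle only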; conditions: S. cerevisiae sgs1 mgt1 strain, active compounds read high
Method in brief: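 Mutant yeast exposed to compound; growth scored against vehicle-only wells.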

[17] = at 5.0 µM (retest, dose inferred, filed as 0.5)
[18] = at 50.0 µM (retest, dose inferred, filed as 5.0)

Measured: growth inhibition

CC[C@@]1(OC(=O)CCC(=O)O)C(=O)OCc2c1cc1n(c2=O)Cc2cc3ccccc3nc2-1
inactive: [2]; at 1.2 µM 4% | [2]; at 3.7 µM -2% | [2]; at 11.0 µM 7% | [2]; at 33.0 µM 57% | [3]; at 1.2 µM 14% | [3]; at 3.7 µM 47% | [4]; at 1.2 µM -6% | [4]; at 3.7 µM -2% | [4]; at 11.0 µM 9% | [4]; at 33.0 µM 59% | [5]; at 1.2 µM 6% | [5]; at 3.7 µM 6% | [5]; [17] 11% | [5]; at 11.0 µM 66% | [6]; at 1.2 µM 14% | [6]; at 3.7 µM -2% | [6]; at 11.0 µM 31% | [6]; at 33.0 µM 69% | [7]; at 1.2 µM 10% | [7]; at 3.7 µM 21% | [7]; at 11.0 µM 33% | [8]; [17] 5% | [8]; at 50.0 µM 37.5% | [9]; at 1.2 µM -15% | [9]; at 3.7 µM -11% | [9]; [17] 16% | [9]; at 11.0 µM 4% | [9]; at 33.0 µM 62% | [9]; at 50.0 µM 64.2% | [10]; at 1.2 µM -13% | [10]; at 3.7 µM -19% | [10]; at 11.0 µM -7% | [10]; at 33.0 µM 69% | [11]; at 1.2 µM -9% | [11]; at 3.7 µM -7% | [11]; at 11.0 µM 2% | [12]; at 1.2 µM 18% | [12]; at 3.7 µM 21% | [12]; at 11.0 µM 31% | [13]; [17] 16% | [14]; at 1.2 µM 6% | [14]; at 3.7 µM 10% | [14]; at 11.0 µM 27% | [14]; at 33.0 µM 68%
active: [1]; at 1.2 µM 78% | [1]; at 3.7 µM 87% | [1]; at 11.0 µM 92% | [1]; at 33.0 µM 95% | [1]; at 100.0 µM 94% | [2]; at 100.0 µM 90% | [3]; at 11.0 µM 79% | [3]; at 33.0 µM 85% | [3]; at 100.0 µM 89% | [4]; at 100.0 µM 89% | [5]; at 33.0 µM 89% | [5]; [18] 94% | [5]; at 50.0 µM 85.9% | [5]; at 100.0 µM 94% | [6]; at 100.0 µM 89% | [7]; at 33.0 µM 73% | [7]; at 100.0 µM 87% | [8]; [18] 72% | [9]; [18] 89% | [9]; at 100.0 µM 86% | [10]; at 100.0 µM 87% | [11]; at 33.0 µM 70% | [11]; at 100.0 µM 83% | [12]; at 33.0 µM 80% | [12]; at 100.0 µM 88% | [13]; [18] 85% | [14]; at 100.0 µM 81%

Cc1cc(OCc2ccccc2)ccc1[N+](=O)[O-]
active: [3]; at 100.0 µM 75% | [15]; [18] 85% | [5]; [18] 85% | [5]; at 100.0 µM 78% | [16]; [18] 88% | [16]; at 50.0 µM 74.6% | [7]; at 100.0 µM 71% | [8]; [18] 93% | [9]; [18] 95% | [11]; at 100.0 µM 82% | [12]; at 100.0 µM 88% | [13]; [18] 84%
inactive: [1]; at 1.2 µM 20% | [1]; at 3.7 µM 22% | [1]; at 11.0 µM 21% | [1]; at 33.0 µM 44% | [1]; at 100.0 µM 69% | [2]; at 1.2 µM 23% | [2]; at 3.7 µM -10% | [2]; at 11.0 µM 21% | [2]; at 33.0 µM 32% | [2]; at 100.0 µM 60% | [3]; at 1.2 µM -2% | [3]; at 3.7 µM -2% | [3]; at 11.0 µM 5% | [3]; at 33.0 µM 57% | [15]; at 1.2 µM 11% | [15]; at 3.7 µM 34% | [15]; [17] 50% | [15]; at 11.0 µM 29% | [15]; at 33.0 µM 31% | [15]; at 50.0 µM 37.2% | [15]; at 100.0 µM 50% | [5]; at 1.2 µM 2% | [5]; at 3.7 µM 15% | [5]; [17] 51% | [5]; at 11.0 µM 10% | [5]; at 33.0 µM 22% | [5]; at 50.0 µM 26.9% | [6]; at 1.2 µM -15% | [6]; at 3.7 µM 1% | [6]; at 11.0 µM 11% | [6]; at 33.0 µM 39% | [6]; at 100.0 µM 63% | [16]; [17] -5% | [7]; at 1.2 µM 9% | [7]; at 3.7 µM 23% | [7]; at 11.0 µM 11% | [7]; at 33.0 µM 32% | [8]; [17] 40% | [8]; at 50.0 µM 44.1% | [9]; at 1.2 µM -16% | [9]; at 3.7 µM -11% | [9]; [17] 33% | [9]; at 11.0 µM -5% | [9]; at 33.0 µM 12% | [9]; at 50.0 µM 55.6% | [9]; at 100.0 µM 51% | [10]; at 1.2 µM -11% | [10]; at 3.7 µM -11% | [10]; at 11.0 µM -7% | [10]; at 33.0 µM 9% | [10]; at 100.0 µM 47% | [11]; at 1.2 µM 21% | [11]; at 3.7 µM 15% | [11]; at 11.0 µM 3% | [11]; at 33.0 µM 16% | [12]; at 1.2 µM 11% | [12]; at 3.7 µM 16% | [12]; at 11.0 µM 6% | [12]; at 33.0 µM 38% | [13]; [17] 42% | [13]; at 50.0 µM 18.1% | [14]; at 1.2 µM -15% | [14]; at 3.7 µM -14% | [14]; at 11.0 µM -14% | [14]; at 33.0 µM 22% | [14]; at 100.0 µM 66%

O=C(O)c1ccccc1.[Ag]
inactive: [7]; at 1.2 µM 50%
active: [1]; at 1.2 µM 72% | [1]; at 3.7 µM 101% | [1]; at 11.0 µM 99% | [1]; at 33.0 µM 98% | [1]; at 100.0 µM 98% | [2]; at 1.2 µM 88% | [2]; at 3.7 µM 101% | [2]; at 11.0 µM 99% | [2]; at 33.0 µM 99% | [2]; at 100.0 µM 99% | [3]; at 1.2 µM 94% | [3]; at 3.7 µM 101% | [3]; at 11.0 µM 99% | [3]; at 33.0 µM 99% | [3]; at 100.0 µM 98% | [4]; at 1.2 µM 98% | [4]; at 3.7 µM 101% | [4]; at 11.0 µM 99% | [4]; at 33.0 µM 99% | [4]; at 100.0 µM 99% | [7]; at 3.7 µM 101% | [7]; at 11.0 µM 98% | [7]; at 33.0 µM 98% | [7]; at 100.0 µM 98% | [10]; at 1.2 µM 76% | [10]; at 3.7 µM 101% | [10]; at 11.0 µM 99% | [10]; at 33.0 µM 99% | [10]; at 100.0 µM 99% | [11]; at 1.2 µM 96% | [11]; at 3.7 µM 101% | [11]; at 11.0 µM 99% | [11]; at 33.0 µM 99% | [11]; at 100.0 µM 99% | [12]; at 1.2 µM 75% | [12]; at 3.7 µM 101% | [12]; at 11.0 µM 99% | [12]; at 33.0 µM 99% | [12]; at 100.0 µM 99% | [14]; at 1.2 µM 74% | [14]; at 3.7 µM 101% | [14]; at 11.0 µM 99% | [14]; at 33.0 µM 99% | [14]; at 100.0 µM 99%
